RAD54 branch – blocks human RAD54 Holliday junction branch migration; Q92698; FAM/BHQ fluorescence; inhibition, % at 10.4 µM; hit rate 0.14% among 360,000;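 active means mean normalized replicate activity at least 40 and at least half of replicates scoring 40 or more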;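 further: 0% = median of neutral control wells and 100% = median of positive control wells; inhibitors cause a drop in the FAM fluorescence signal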
Glyco luc inh – N-linked glycosylation inhibition; reporter increase, % at 12.5 µM; D54 ERlucT glycosylation luciferase reporter, 24 h; percent of 100 nM tunicamycin response; hit rate 0.23% among 360,000;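 active means mean luciferase reporter signal, scaled so untreated is 0 and the glycosylation-blocking control 100, at or above a set limit in every replicate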;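 further: luciferase carries N-glycosylation sites so blocking glycosylation raises the light; 0% = median of neutral control wells and 100% = median of 100 nM tunicamycin wells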
CASP6 VEID inh – caspase-6 (human) enzyme inhibition. inhibition, % at 12.5 µM. hit rate 0.53% among 350,000. purified caspase-6, Z-VEID-R110 cleavage fluorescence. AID 686996;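 active means mean inhibition across replicates at least about 35%, with every replicate also reaching that limit, limit read from the data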;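 further: 0% = median of neutral control wells and 100% = no fluorescence left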
Target sequence (P55212 24-179 limits assumed): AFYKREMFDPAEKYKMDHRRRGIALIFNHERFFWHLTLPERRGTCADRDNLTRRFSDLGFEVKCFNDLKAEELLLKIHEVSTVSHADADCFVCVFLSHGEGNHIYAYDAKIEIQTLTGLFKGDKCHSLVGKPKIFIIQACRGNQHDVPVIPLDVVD
Target sequence (P55212 194-293 limits assumed): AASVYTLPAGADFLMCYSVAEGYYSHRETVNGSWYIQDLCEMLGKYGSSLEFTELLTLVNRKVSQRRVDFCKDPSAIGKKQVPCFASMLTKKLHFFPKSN
NSD2 inh – inhibitors of human histone methyltransferase NSD2. O96028. NSD2 peptide methylation, AlphaScreen, 120 min. inhibition, % at 12.5 µM. hit rate 0.54% among 310,000. AID 743445; in the data active means inhibition above about 50%
RAD52 anneal inh – inhibitors of human RAD52 DNA annealing. recombinant RAD52 DNA annealing, FRET fluorescence. P43351. hit rate 0.46% among 360,000. inhibition, % at 18.7 µM;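 active means every replicate showing at least 50% inhibition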
The depositor's hits bear a star; u = inconclusive; x = no result shown. The list is not random: actives were taken first. Their share in the collection is about 1.2%.

SMILES | RAD54 branch | Glyco luc inh | CASP6 VEID inh | NSD2 inh | RAD52 anneal inh
COc1ccc(S(=O)(=O)n2cnc3ccccc32)cc1OC | -4 | 4 | 62* | -1 | -11
O=C(/C=C/c1ccccc1Cl)c1ccc(O)cc1 | -19 | 30* | 7 | 16 | -10
N#Cc1ccc(-c2ccc([C@@H]3[C@@H]4CN(S(=O)(=O)c5ccc(-c6ccccc6)cc5)C[C@H]3N4)cc2)cc1 | x | x | 4 | x | 79*
COc1ccc2nc(N3C(=O)C(O)=C(C(=O)c4ccco4)C3c3ccc(C)o3)sc2c1 (stereo not given) | x | -2 | 33 | 2 | -28
C[C@@H]1CN([C@H](C)CO)S(=O)(=O)c2ccc(C#Cc3ccccc3)cc2O[C@H]1CN(C)C(=O)c1ccccn1 | -8 | x | -1 | x | 4
Cc1cc(=O)n2c3c(c4c(cc13)c(CN(C)C)cc(=O)n4C)OC2 | x | 31* | 99* | x | 35
CC(C)NC(=O)N(C)C[C@@H]1OCCCC[C@@H](C)Oc2ccc(NS(=O)(=O)c3ccccc3)cc2C(=O)N([C@@H](C)CO)C[C@@H]1C | -5 | x | -2 | x | 12
O=C(c1ccc2c(c1)OCO2)N1C[C@@H]2N[C@H](C1)C2c1ccc(-c2cccnc2)cc1 (stereo not given in full) | x | x | 0 | x | 2
CN1C(=O)c2cccc3c(S(N)(=O)=O)ccc1c23 | -4 | 4 | 5 | -1 | -3
CC(=O)Nc1c(O)nc(SCC(=O)Nc2nnc(CC(C)C)s2)[nH]c1=O | -20 | -1 | x | -3 | x
CCCN1[C@@H]2c3ccc(/C=C/c4ccccc4)c(=O)n3C[C@@H]2[C@@H](CO)[C@@H]1C(=O)N1CCOCC1 | -10 | x | 0 | x | -42
C[C@@H]1CN([C@@H](C)CO)C(=O)c2cc(NC(=O)c3ccncc3)ccc2O[C@H]1CN(C)Cc1ccc(C(F)(F)F)cc1 | 8 | x | -1 | x | -7
CC(C)c1cccc(-c2ccc3c(c2)S(=O)(=O)c2cccc(C(=O)NCc4ccccc4Cl)c2C3=O)c1 | 4 | 197* | x | x | x
COc1ccc(-c2cnc3c(c2)C(=O)N([C@@H](C)CO)C[C@@H](C)[C@@H](CN(C)C(=O)NC2CCCC2)O3)cc1 | 2 | x | -2 | x | -13
Fc1ccc(/C=C/c2nnc(-c3cccs3)o2)cc1 | x | -5 | -3 | 51* | -6
C[C@@H]1CCCCO[C@H](CN(C)Cc2ccc3c(c2)OCO3)[C@@H](C)CN([C@@H](C)CO)C(=O)c2cc(NS(=O)(=O)c3ccc(Cl)cc3)ccc2O1 | -1 | x | 0 | x | 61*
CN(C)CCNC(=O)c1cccc2ccc(-c3ccc(-c4ccccc4)cc3)nc12 | x | 16 | 2 | 1 | 43
O=C(O)CCN1CC2([N+](=O)[O-])C=CC(=O)C([N+](=O)[O-])(C1)C2CC(=O)c1ccccc1 (stereo not given) | -6 | 0 | 43* | 34 | -40
Cc1ccc(C)c(S(=O)(=O)Nc2cc(SCC(=O)O)c(O)c3ccccc23)c1 | x | 0 | x | x | x
C/C=C/c1cnc2c(c1)C(=O)N([C@@H](C)CO)C[C@H](C)[C@H](CN(C)C(=O)c1cccc(F)c1)O2 | 4 | x | -3 | x | 1
CC(C)NC(=O)Nc1ccc2c(c1)C(=O)N([C@H](C)CO)C[C@H](C)[C@@H](CN(C)S(=O)(=O)c1ccccc1)OCCCC[C@H](C)O2 | -3 | x | 40* | x | 1
CCN(CC)CCCOc1nc(C)nc2c1oc1ccccc12 | 18 | 12 | x | 65* | x
Cn1c(=O)c2cc(NC(=S)NC3CC3)ccc2n1Cc1ccccc1 | -9 | -2 | 58* | 16 | -10
c1ccc(CN2CCC(N3CCC(N4CCCCCC4)CC3)CC2)cc1 | -3 | -4 | -141 | x | 12
OCC1OC(n2cnc3c(SCc4ccccc4)ncnc32)C(O)C1O (stereo not given) | x | 113* | -1 | 0 | 4
SMILES | RAD54 branch | Glyco luc inh | CASP6 VEID inh | NSD2 inh | RAD52 anneal inh
Cc1cc(-n2c(SCC(=O)NCCC3=CCCCC3)nc3n[nH]c(C)c3c2=N)ccc1Cl | 3 | 59* | 0 | 0 | -7
COc1ccc(OC)c(S(=O)(=O)NCC(c2cccs2)N2CCc3ccccc3C2)c1 (stereo not given) | 6 | -2 | 72* | 1 | -3
COC(=O)c1ccccc1CSc1nsc(/C=C/N(C)C)c1C#N | 2 | 0 | 37* | 3 | -17
OC[C@H]1[C@H](c2ccc(C#Cc3cccnc3)cc2)[C@@H]2CN(Cc3ccccc3F)CCCCN12 | 4 | x | -4 | x | 31
CC[N+](CC)(CC)CCOc1ccc(/C=C/c2ccccc2)cc1 | -4 | -7 | -9 | x | 32
Cn1ccsc1=NC(=O)c1ccc([N+](=O)[O-])o1 | 5 | 1 | 49* | 4 | -49
CCOC(=O)C1=C(O)/C(=C/c2ccc(OCC(=O)O)c(OCC)c2)SC1=Nc1ccc(C)cc1 | x | 2 | 14 | 10 | -6
CC(C)CC#Cc1cnc2c(c1)C(=O)N([C@@H](C)CO)C[C@@H](C)[C@@H](CN(C)C(=O)c1ccc3c(c1)OCO3)O2 | 3 | x | -1 | x | 10
Cc1ccc(S(=O)(=O)N(C)C[C@@H]2Oc3ncc(-c4ccncc4)cc3C(=O)N([C@@H](C)CO)C[C@H]2C)cc1 | -6 | x | 0 | x | 29
O=C(CCN1CCCCCC1)c1ccccc1 | -6 | -2 | x | 5 | x
Nc1ccc(-c2nc3ccccc3[nH]2)cc1 | 38 | 1 | 0 | x | -30
O=C(C[C@@H]1CC[C@H](NC(=O)C2CCOCC2)[C@H](CO)O1)Nc1nccs1 | -3 | x | 2 | x | 5
O=C(c1cccnc1)N1CC(=O)N2[C@H](CO)[C@H](c3ccc(-c4ccccc4F)cc3)[C@H]2C1 | x | x | -1 | x | -11
Cc1ccc(-c2nn(-c3ccccc3)cc2CO)cc1 | 1 | 3 | 0 | -3 | -8
CCOC(=O)c1sc(N2C(=O)C(O)=C(C(=O)c3ccco3)C2c2ccco2)nc1C (stereo not given) | -3 | -1 | 39* | 8 | -61
C[C@@H]1CN([C@@H](C)CO)C(=O)c2cc(NC(=O)Cn3cnnn3)ccc2O[C@@H]1CN(C)S(C)(=O)=O | -9 | x | 0 | x | -26
Cc1ccc(Sc2c(CO)c(-c3ccccc3)nn2C)cc1 | x | 29* | 1 | -6 | -3
CC(C)C#Cc1ccc2c(c1)O[C@@H](CN(C)C(=O)c1ccccn1)[C@H](C)CN([C@H](C)CO)S2(=O)=O | -10 | x | -4 | x | 9
Clc1ccc(C2=Nn3c(nnc3-c3cc(-c4ccccc4)n[nH]3)SC2)cc1 | 8 | u | x | 0 | x
CCCC1=Nc2cc(C(=O)NCCCN3CCN(C)CC3)ccc2Sc2ccccc21 | 2 | -2 | -113 | 11 | 47
CCS(=O)(=O)c1nc(S(=O)(=O)c2ccc(Cl)cc2)c(N2CCOCC2)s1 | 8 | -4 | 38* | -1 | -1
COCCCNC(=O)/C(C#N)=C/c1ccc(OCC(=O)O)c(OC)c1 | 11 | 3 | 41* | 42 | -4
C=C(C)C(=O)Nc1cccc(C2=NOC3(C2)C[C@@H](C(N)=O)N(C(=O)/C=C/C=C/C)C3)c1 (stereo not given in full) | 0 | 1 | 51* | x | -12
O=C1O[C@@H](Cc2ccccc2)[C@H]2[C@@H]3C=CCCC=C3CN2C12CCCC2 | x | x | 2 | x | -160
CCOC(=O)c1cc([N+](=O)[O-])cc([N+](=O)[O-])c1Sc1ncnc2nc[nH]c12 | x | 99* | 16 | 10 | -11
